Bioassay records: PubChem, National Center for Advancing Translational Sciences (NCATS)
VP16 counter: counter-screen for ROR gamma inhibitors: Gal4-VP16 reporter. Drosophila S2 Gal4-VP16 UAS-luciferase, luminescence, 20 h. Potency, µM (doses to about 53.6 µM), for inactives: at the highest dose activity, negative = inhibition, usual class: inhibitors. 3.5% of 310,000 active. AID 2546;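 also: Gal4-VP16 expression switched on by copper sulfate through the metallothionein promoter; nearly all actives have a fitted effect of over 50% in size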
TDP1 cell noCPT: qHTS for Inhibitors of human tyrosyl-DNA phosphodiesterase 1 (TDP1): qHTS in cells in absence of CPT | DT40 Tdp1-/- hTDP1 cells, no CPT, ATP luminescence, 48 h | Potency, µM (top dose mostly 46.2 µM), inactives show at the highest dose activity change, negative = growth inhibition, actives largely listed as inhibitors | 15% of 420,000 active | AID 686978, 2013; also: nearly all actives have a fitted effect of over 55% in size
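DT40 Tdp1-/-;hTDP1 cells, no CPT (DMSO vehicle only), 400 cells/well; compounds pin-transferred; ≥48 hr, 37 °C; CellTiter-Glo 30 min RT dark, luminescence read.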
RORg inh: ROR gamma (mouse) transcription inhibition; Drosophila S2 Gal4-RORgamma UAS-luciferase reporter, 20 h; 5.4% of 310,000 active; Potency, µM (titrated, usually from 53.6 µM), for the others: at the top dose activity change, negative = inhibition, actives largely listed as inhibitors; AID 2551; also: nearly all actives have a fitted effect of over 60% in size
Target sequence (P51450 whole entry, looked up, the tested form may be a part): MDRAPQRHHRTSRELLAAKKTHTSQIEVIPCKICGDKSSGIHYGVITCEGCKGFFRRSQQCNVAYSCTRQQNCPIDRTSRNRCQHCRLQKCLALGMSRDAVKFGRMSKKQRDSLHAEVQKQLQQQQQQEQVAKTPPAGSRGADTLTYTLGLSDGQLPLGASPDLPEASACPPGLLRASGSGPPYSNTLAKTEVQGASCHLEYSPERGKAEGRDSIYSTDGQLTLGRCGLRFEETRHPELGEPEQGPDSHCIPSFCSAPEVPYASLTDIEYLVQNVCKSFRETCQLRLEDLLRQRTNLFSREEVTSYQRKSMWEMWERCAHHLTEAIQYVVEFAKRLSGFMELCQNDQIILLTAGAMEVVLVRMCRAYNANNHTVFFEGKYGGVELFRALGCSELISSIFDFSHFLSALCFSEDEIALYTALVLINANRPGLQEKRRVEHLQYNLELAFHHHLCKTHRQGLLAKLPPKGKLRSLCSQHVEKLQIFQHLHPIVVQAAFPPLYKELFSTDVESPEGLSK
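Using a luciferase readout, inhibitors were identified by reduced reporter activity in Drosophila cells coexpressing a copper-inducible Gal4–ROR gamma fusion and UAS-driven Photinus luciferase, incubated 20 hr after 700 uM copper sulfate.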
ELG1 repair inh: inhibitors of ELG1-dependent DNA repair in HEK293T cells | HEK293T ELG1-luciferase reporter, luminescence, 16 h; DNA damage induced by 5-fluorouridine | Potency, µM (top dose mostly 46.1 µM), for the others: top-dose activity change, negative = inhibition, actives largely listed as inhibitors | 2.3% of 330,000 active | AID 504467; also: nearly all actives have a fitted effect of over 55% in size
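Reporter activity after DNA damage by 5-fluorouridine is monitored. Compound-treated cells incubate 16 hr at 37 °C, then ONE-Glo is added for 30 min before luminescence reading.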
ALOX12 inh: ALOX12 (human) lipoxygenase inhibition. 1.1% of 580,000 active. Potency, µM (doses to about 108 µM), inactives show at the top dose activity change, negative = inhibition, usual class: inhibitors. P18054. purified 12hLO, xylenol orange hydroperoxide absorbance
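Purified human 12hLO (150 nM final) in 25 mM Hepes, 0.01% Triton X-100, pH 7.0 was preincubated 15 min at room temperature with compound. Then 40 uM arachidonic acid was added, 30 min. Hydroperoxide was read by Fe-XO absorbance ratio 573/405 nm.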
DT40 TDP1 CPT: DT40-hTDP1 cell growth loss with CPT; chicken DT40 Tdp1-/-;hTDP1 cells + 20 nM CPT, ATP luminescence, 48 h; Potency, µM (doses to about 46.2 µM), for the others: top-dose activity change, negative = growth inhibition, most hits filed as inhibitors; 12% of 420,000 active; AID 686979; also: nearly all actives have a fitted effect of over 55% in size
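Chicken DT40 Tdp1-/- cells stably complemented with human TDP1 were seeded at 400 cells/well in medium containing 20 nM camptothecin, exposed to pin-transferred compounds, and grown at 37 °C for at least 48 hr. Viability was read as ATP luminescence.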
An asterisk follows results filed as active; ? = inconclusive; nt = no result shown; [ ] = dose if it differs, or a comment. Only some compounds are listed: those with a hit (about 15% of all), similar ones and a draw of the others. Calls follow the shape of the dose curve; as a rule, active = well fitted curve in the direction sought with a large enough effect; inconclusive = small, poorly fitted or top-dose-only effect, or another doubt; inactive = no such curve, though single readings can be large; an effect the other way counts as inactive or inconclusive. % is scaled to controls: 0 for no effect and ±100 for the full control effect; potency is read from the fitted curve at half-maximal effect.

SMILES | VP16 counter | TDP1 cell noCPT | RORg inh | ELG1 repair inh | ALOX12 inh | DT40 TDP1 CPT
Cc1cccc(NC(=S)NC2CCCCC2)n1 | 4.47µM* | ? | 1µM* | 10.7% | 39.8µM* | 25.9µM*
COC(=O)CN1C(c2ccccc2)=Nc2ccc(Cl)cc2C1c1ccccc1 (stereo not drawn) | -11.9% | -25.0% | 12.6µM* | ? | -3.9% | -35.2%
COc1ccc(Cl)cc1-c1cc(C(=O)NCc2ccc(F)cc2)[nH]n1 | nt | 8.2µM* | nt | nt | -0.8% | 6.51µM*
COc1cccc(/C=N/NC(=O)c2c(C)nc3ccc(Br)cn23)c1O | 2.51µM* | 3.26µM* | 2.51µM* | 2.06µM* | nt | 4.61µM*
COc1ccccc1NC(=O)C(=O)N/N=C/c1cccs1 | 3.16µM* | -38.0% | 2µM* | ? | 18.9% | -8.2%
COC(=O)[C@H](C(C)C)N(Cc1ccccc1)S(=O)(=O)CCN1CCCC1 | nt | ? | nt | 9.1% | -8.5% | ?
Cc1ccc(Cl)cc1N1CCN(C(=O)c2ccc(CS(=O)c3ccccc3)o2)CC1 (stereo not drawn) | nt | 5.17µM* | nt | nt | ? | 2.59µM*
NC(c1ccccc1)c1csc(NC(=O)Nc2ccc(OC(F)(F)F)cc2)n1 (stereo not drawn) | nt | -107.2% | nt | nt | ? | 23.1µM*
COc1ccc(-c2csc(N(CCc3ccc(OC)c(OC)c3)C(=O)COc3ccccc3)n2)cc1 | -1.5%[0.365 µM] | 16.4µM* | -25.7% | ? | 0.4% | ?
CC(C)N(CCn1c(=S)[nH]c2ccccc2c1=O)C(C)C | -1.6% | -16.5% | ? | 8.3% | ? | 4.4%
CN(C)CCn1c(COc2ccccc2)nc2ccccc21 | nt | -11.8% | nt | nt | 87.9% | ?
O=C(Nc1cccc(-c2nc3cccnc3s2)c1)c1cccc(Br)c1 | nt | 8.2µM* | nt | nt | -14.3% | 8.2µM*
Cc1nc2ccccc2n1CC(O)COc1ccccc1Cl (stereo not drawn) | 17.8µM* | 9.2µM* | ? | ? | 11.2% | 18.4µM*
CCCn1c2c(c(=O)n(C)c1=O)C(c1ccccc1C)C1=C(COC1=O)N2 (stereo not drawn) | nt | nt | nt | nt | -15.5% | nt
COc1ccccc1NC(=O)CSc1ccc(-c2ccc(-n3ccnc3)cc2)nn1 | nt | 13µM* | nt | ? | 25.2% | 20.6µM*
Cc1c(C(=O)N2CCCC2)oc2c1-c1nn(CC(=O)NCc3ccccc3F)cc1CC2 | nt | ? | nt | nt | -21.6% | ?
COc1ccc(CNc2nc(SCc3cc(=O)n4cc(Cl)ccc4n3)nc3ccccc23)cc1 | -21.9% | 20.6µM* | -78.9% | ? | -7.0% | 13µM*
NC(=O)CCNC(=O)C1=C[C@@H](NC(=O)NC2CCCCC2)[C@@H](O)[C@H](O)C1 | nt | nt | nt | nt | 24.7%[176 µM] | nt
Cc1nc(-c2cccc(Cl)c2)sc1C(=O)N1CCN(Cc2ccc(C#N)cc2)CC1 | nt | nt | nt | nt | 6.4% | nt
N#CCCn1cc(/C=N/O)c(-c2ccc(-c3ccccc3)cc2)n1 | 3.9% | ? | 8.9% | ? | -22.6% | 23.1µM*
COc1ccc(S(=O)(=O)NCCc2nnc3ccc(SCC(=O)Nc4ccccc4C)nn23)cc1 | nt | -15.9% | nt | nt | 0.0% | -7.5%
CC(=O)Oc1c(-c2ccc(Br)o2)oc2ccccc2c1=O | 7.08µM* | 14.6µM* | 7.08µM* | 1.1% | 35.5µM* | 25.9µM*
CCCCNC(=S)NCc1ccc2[nH]c3c(c2c1)CCCC3 | 10µM* | ? | 5.01µM* | ? | ? | ?
Cc1cccn2cc(COc3cccc([N+](=O)[O-])c3)nc12 | 0.1% | -4.3% | 0.6% | ? | -15.7% | 4.2%
CCN(CC)C(=O)CSc1nc2cc3c(cc2c(=O)n1CCCCCC(=O)NCCc1ccc(OC)c(OC)c1)OCO3 | nt | 14.6µM* | nt | nt | -17.2% | 14.6µM*
SMILES | VP16 counter | TDP1 cell noCPT | RORg inh | ELG1 repair inh | ALOX12 inh | DT40 TDP1 CPT
COc1ccc(CC2(CO)CCN(S(=O)(=O)c3sccc3C)CC2)cc1 | -8.1% | ? | ? | 18.3µM* | -2.4% | 25.9µM*
COc1cc(NC(=O)N2CCCC(Cn3cnc4cccnc43)C2)cc(OC)c1OC (stereo not drawn) | nt | nt | nt | nt | 48.1% | nt
O=C(CSc1nc(N2CCOCC2)nc(N2CCOCC2)n1)Nc1ccc([N+](=O)[O-])cc1 | -2.7% | ? | 30.6% | 16.4µM* | -5.1% | ?
CC(C)(C)C(=O)N1CCN(c2ncccc2C(F)(F)F)CC1 | 20.8% | -24.5% | 22.2% | 1.0% | 462.9% | -26.0%
Cn1c(=O)c2c(nc(NCc3ccc(S(N)(=O)=O)cc3)n2Cc2ccccc2Cl)n(C)c1=O | nt | nt | nt | nt | -28.0% | nt
O=C(NCc1ccc(F)cc1)C(c1ccccc1)c1ccccc1 | -2.7% | 7.1% | -22.6% | -19.1% | 49.7% | -18.3%
CC(C)C[C@H](N)c1cn([C@@H](Cc2ccc(O)cc2)C(=O)N2CCNCC2)nn1 | 8.4% | -0.3% | -27.5% | 10.0% | -11.9% | 5.8%
O=C(Nc1ccc2c(c1)OCO2)C1CCN(C(=O)c2n[nH]c(=O)c3ccccc23)CC1 | nt | nt | nt | nt | -4.9% | nt
COc1ccccc1/C=N/NC(=O)c1nnn(-c2nonc2N)c1-c1ccccc1 | nt | -14.5% | nt | nt | -9.7% | -25.4%
O=C(Nc1nc(-c2cccs2)c(-c2cccs2)s1)C1CCCC1 | -26.4% | 14.6µM* | 24.2% | -23.7% | -28.6% | 16.4µM*
Cn1cc(C(=O)NCCCN2CCCCCC2=O)c2ccccc21 | nt | nt | nt | nt | 5.7% | nt
Cc1cccc(NC(=O)NCCOCCn2c(=O)oc3ccccc32)c1C | nt | -27.0% | nt | nt | -17.1% | ?
COc1ccc(CCNC(=O)c2nccnc2N)cc1 | nt | nt | nt | nt | 1.4% | nt
CCN(CC)S(=O)(=O)c1ccc(C(=O)NNc2nc(-c3ccccc3)c3cc(Br)ccc3n2)cc1 | ? | ? | 20µM* | 23.1µM* | 24.0% | ?
O=C(Nc1ccc(S(=O)(=O)N2CCOCC2)cc1)c1ccc(Cl)cc1Cl | -27.1% | 20.6µM* | ? | 0.3% | 0.0% | ?
C[C@]12CCC(=O)C=C1CCC1C2CC[C@@]2(C)C1CCC21OCCO1 (stereo partly drawn) | nt | ? | nt | ? | 27.8% | ?
CCN(CC(=O)Nc1ccccc1OC)C(=O)c1cc(-c2ccccc2)nn1-c1ccccc1 | nt | ? | nt | ? | -16.6% | 20.6µM*
COc1cccc(-c2oc3ccccc3c(=O)c2O)c1 | 7.94µM* | 26.6µM* | 6.31µM* | nt | nt | 26.6µM*
CCOCC1(C)COc2ccc(C(=O)Nc3ccc(Cl)cc3)cc2N1 (stereo not drawn) | nt | nt | nt | nt | -3.0%[176 µM] | nt
CCCc1nc2ccccc2n1CC(O)COc1ccc(C(=O)OC)cc1 (stereo not drawn) | nt | 20.6µM* | nt | nt | 1.1% | 11.6µM*
COC(=O)c1cccc(NS(=O)(=O)c2cccs2)c1C | 28.9% | -14.9% | 38.2% | nt | 0.0% | -14.0%
O=C(CSc1nc2ccccc2c(=O)n1-c1ccccc1Cl)Nc1cccc(S(=O)(=O)N2CCOCC2)c1 | 2.7% | ? | 8.5% | -21.1% | -7.0% | 14.6µM*
Cc1cc(N(C)C)ccc1/C=C/c1ccnc2ccccc12 | nt | 7.94µM* | nt | nt | nt | 11.2µM*
O=C(NCCN1CCCCC1)c1ccc(-c2nnc3ccc(NC(=O)C4CCC4)cn23)cc1 | nt | nt | nt | nt | 24.4% | nt
